Compounds with a hit are over-represented: about 14% of the library has one in this group of screens.
Marburg entry inh = blocks Marburg virus binding to or entry into cells. Marburg virus pseudotyped entry inhibition, cell reporter. Potency, µM (top dose mostly 37.8 µM), without a hit: at the top dose activity change, negative = inhibition, hits mostly inhibitors. actives 1.8% (n = 300,000); calls by dose curve; tested in HEK293 cells; further: potency means the concentration at half of the fitted maximal effect
HCV inhibitor = blocks hepatitis C virus; Huh7.5.1 HCVcc-Cre infection, luciferase reporter, 44 h; Potency, µM (top dose mostly 41.8 µM), inactives show at the top dose activity change, negative = inhibition, actives largely listed as inhibitors; actives 3.4% (n = 340,000); further: potency means the concentration at half of the fitted maximal effect
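Luciferase read-out (15 sec integration) after a 15 min room-temperature substrate step quantifies HCVcc-Cre infection. Cells, 1,000 per well, had compound added 4 h post-plating, then virus at ~0.5 moi, and were cultured 44 h.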
Pf growth 96h = inhibits malaria parasite growth, 96 h; AID 504834; P. falciparum luciferase reporter growth, 96 h; actives 6.9% (n = 320,000); Potency, µM (highest dose often 28.7 µM), for the others: at the highest dose activity change, negative = inhibition, hits mostly inhibitors; further: potency means the concentration at half of the fitted maximal effect
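Two parasite generations (96 h, 37 C, 5% CO2) of compound exposure in infected erythrocytes (0.05% parasitemia, 2% hematocrit). Luciferase-reporter P. falciparum; decreased luminescence indicates inhibited growth, aimed at apicoplast-acting delayed death.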
Pf growth 48h = P. falciparum growth inhibition at 48 hours (one generation) | Potency, µM (titrated, usually from 28.7 µM), for inactives: at the highest dose activity change, negative = inhibition, most hits filed as inhibitors | P. falciparum luciferase growth in erythrocytes, 48 h | actives 5.9% (n = 310,000); further: potency means the concentration at half of the fitted maximal effect
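Parasite viability was followed by luminescence of a genomically integrated firefly luciferase. Cultures held 0.1% parasitemia at 2% hematocrit (final), incubated under 5% CO2 at 37 C.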
Lassa entry inh = inhibitors of Lassa virus binding or cell entry | Potency, µM (series often up to 37.9 µM), without a hit: at the highest dose activity change, negative = inhibition, usual class: inhibitors | Lassa virus pseudotype entry inhibition, cell reporter | AID 540256 | actives 1.2% (n = 300,000); calls by dose curve; tested in HEK293 cells; further: potency means the concentration at half of the fitted maximal effect; nearly all actives have a fitted effect of over 50% in size
HCMV antiviral = human cytomegalovirus inhibition; actives 4.5% (n = 410,000); HFF cells, HCMV-luciferase reporter, 72 h; active compounds read low; activity change, negative = inhibition, % at 57.5 µM; in the data active means activity change below about -60%; inconclusive means no clear call, values can overlap the other calls; inactive means above about -39%
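Inhibition of viral replication was scored as loss of reporter luminescence in HFFs infected with HCMV-luciferase (MOI 1 PFU/cell) for 72 h; compounds tested at 2 doses, normalized to buffer and Salinomycin controls.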
Starred values were filed as active, the others as inactive; i = inactive; ? = inconclusive; . = not tested or not shown; ! = not confirmed by another sample; [ ] = remark or other dose. Unless noted, the call rests on the fitted dose curve; in most records, active means well fitted inhibition curve with a large enough effect; inconclusive means small, poorly fitted or top-dose-only effect, or another doubt; inactive means no such curve, though single readings can be large or run the other way. On the % scale 0 is the no-effect control and ±100 the full control effect.

SMILES | Marburg entry inh | HCV inhibitor | Pf growth 96h | Pf growth 48h | Lassa entry inh | HCMV antiviral
C#CCOCCOCCOCCNc1nc(N2CCN(C(=O)Cn3cc(CCCN=C(N)N)nn3)CC2)nc(N2CCN(C(=O)[C@H]([C@@H](C)CC)n3cc(CCCCN)nn3)CC2)n1 | . | 20% | ? | ? | . | -26
O=C(CN(c1ccccc1)S(=O)(=O)c1ccc(F)cc1)NC1CCCCCC1 | ? | 7% | 2.3µM* | 4% | -19% | -17
CN(c1ccc(NC(=O)Nc2ccc(OC(F)(F)F)cc2)cc1)c1ccnc(Nc2cccc(S(N)(=O)=O)c2)n1 | . | . | . | . | 25µM* | .
CCOc1ccc(NC(=O)CSC2=Nc3ccccc3C3=NC(CCC(=O)NCc4cccs4)C(=O)N23)cc1 (stereo not drawn) | . | . | . | . | -22%[46.1 µM] | 0
CCOc1cc(/C=C\c2[nH]c(=O)[nH]c(=O)c2[N+](=O)[O-])ccc1OC(C)CC (stereo not drawn) | -28% | -11% | ? | . | -28% | -97*
Cc1ccc2nc(/C(C#N)=C\c3ccc([N+](=O)[O-])o3)[nH]c2c1 | 18µM* | ? | ? | 10µM* | 3.3µM* | -103*
CCOC(=O)c1c(CN2CCOCC2)n(C)c2cc(Br)c(O)c(CN(C)C)c12 | ? | ? | ? | 10µM* | -8% | -10
CCOC(=O)N1CCC(=NNC(N)=O)C1 | . | . | . | . | . | -20
C/C(=N/NC(=O)CNc1ccc(C)cc1)c1ccc(Cl)cc1 | -7% | -11% | 5% | 5% | -34% | -13
O=C(Nc1nc2ccc(Cl)cc2s1)C1CC1 | . | 8.9µM* | . | . | . | -23
COC(=O)c1[nH]c2ccc(Br)cc2c1NC(=O)C(C)N1CCN(C2CCCCC2)CC1 (stereo not drawn) | ? | -4% | 2.1µM* | ? | ? | -13
COc1ccccc1-c1cc(NC(C)=O)c2ncc(-c3cccc(C(C)=O)c3)n2c1 | . | . | . | . | . | -16
COc1nc(OCC#N)nc(N2CCCCC2)n1 | -7% | -4% | ? | -5% | -3% | ?
COc1ccccc1NS(=O)(=O)c1cn(C)c(C)n1 | . | . | . | . | 1%[46.1 µM] | -4
CN1CCN(c2ccc(S(=O)(=O)N3CCOCC3)cc2NC(=O)Cc2ccccc2F)CC1 | . | ? | -28% | -35% | . | -12
O=C(Cc1cccs1)N1CCCC(c2nc3c(nnn3Cc3ccccc3Cl)c(=O)[nH]2)C1 (stereo not drawn) | -2% | 18% | 32% | 5.2µM* | -11% | -8
Cn1c(=O)n(C)c2cc(NS(=O)(=O)c3ccc(Br)s3)ccc21 | -29%[46.1 µM] | 2% | 9.3µM* | 2% | 1%[46.1 µM] | 49
Cc1cc(C)c(C#N)c(Oc2ccc(F)cc2)n1 | -2% | 25% | -52% | ? | -14% | 10
CS(=O)(=O)CCC(C(=O)Nc1cccc(C(F)(F)F)c1)N1Cc2ccccc2C1=O (stereo not drawn) | . | . | . | . | 9%[46.1 µM] | -20
CCN(C[C@H]1N[C@@](C)(C(=O)OC)[C@H]2C(=O)N(C)C(=O)[C@@H]12)C(=O)Nc1ccc(Cl)cc1 | . | 11% | . | . | . | 1
CCOc1ccc(CNC(=O)C2Cc3cc(S(=O)(=O)N4CCCC4)ccc3N2C(C)=O)cc1 (stereo not drawn) | -19%[46.1 µM] | 2% | ? | -8% | -14%[46.1 µM] | 33
Cc1ccc(/C=N/NC(=O)c2cc3c(s2)CCCC3)o1 | . | -16% | ? | 8.3µM* | . | -24
Cn1c(SCc2ccccc2F)nc2c([nH]c3ccccc32)c1=O | . | . | . | . | -3%[46.1 µM] | 48
C=CC[n+]1c(-c2ccc(C)cc2)csc1Nc1c(C)n(C)n(-c2ccccc2)c1=O | ? | -27% | -18% | 0% | ? | ?
O=C1C(=O)N(Cc2cccc([N+](=O)[O-])c2)c2ccccc21 | 11µM* | -2% | 7% | 15% | ? | -39
SMILES | Marburg entry inh | HCV inhibitor | Pf growth 96h | Pf growth 48h | Lassa entry inh | HCMV antiviral
O=c1c(Cl)nc2cc(Cl)ccc2n1CCNc1ncc(C(F)(F)F)cc1Cl | 23% | 11% | ? | 13µM* | 4% | .
O=C1CCN(CCc2ccccc2)CCN1[C@H](CO)Cc1ccccc1 | . | 2.2µM* | ? | -9% | . | -10
COc1cc(/C=C2/C(=N)N3OC(C)=CC3=NC2=O)ccc1OC(=O)c1ccco1 | 4%[46.1 µM] | 11% | 13µM* | 29% | 17% | -28
CCOC(=O)C1=C(C)OC(=Cc2ccccc2)C1=O | . | . | . | . | . | -5
COC(=O)c1c(NC(=O)CN2CCC3(O)CCCCC3C2c2ccccc2OC)sc(C)c1C (stereo not drawn) | ? | -1% | ? | 5.2µM* | ? | ?
CN(Cc1nc2ccccc2n1C)S(C)(=O)=O | 2% | 1% | i | 38% | -1% | 15
CN1C(=O)C2(c3ccccc31)N(C)CC(c1ccccn1)C21SC(=S)N(Cc2ccco2)C1=O (stereo not drawn) | ? | ? | ? | 9.3µM* | 0% | ?
O=C(NCc1cccc(C(F)(F)F)c1)c1c[nH]c(=O)s1 | . | . | . | . | . | -17
Cc1cccc(-n2c(-c3ccco3)nc3c(cnn3-c3ccccc3C)c2=O)c1 | ? | . | . | . | -15%[46.1 µM] | -11
Cc1c(C2C(C#N)=C(N)N(c3ccccc3C#N)C3=C2C(=O)CCC3)cnn1C (stereo not drawn) | 4% | 1% | ? | -13% | 16% | 20
CCn1ncc(CN2CCC(Oc3cc(C(=O)NC4CC4)ccc3OC)CC2)c1C | -3% | . | 1µM* | -3% | -2% | 18
CCCn1c(SCc2nc(N)nc(N3CCCCC3)n2)nc2c1c(=O)n(C)c(=O)n2C | -9%[46.1 µM] | 5% | -23% | -7% | -6%[46.1 µM] | 48
Cc1nnc(SCC(=O)Nc2cccc(S(=O)(=O)N(C)c3ccccc3)c2)s1 | -19% | 7.1µM* | ? | -8% | -6% | -6
COc1cccc2sc3ccc(C#CC4(O)CCCCC4)cc3c(=O)c12 | . | ? | ? | 39% | . | 30
CC(OC(=O)CNC(=O)c1ccccc1)C(=O)Nc1ccc(S(=O)(=O)N2CCOCC2)cc1 (stereo not drawn) | 18% | 32% | 0% | 6% | -11% | -29
NC(Cc1ccc(C(F)(F)F)cc1)c1csc(NC(=O)NCCc2ccccc2)n1 (stereo not drawn) | . | . | . | . | . | -101*
Cc1ccc(S(=O)(=O)N[C@@H]2COC(=O)[C@@H](C)COC(=O)C/C=C/[C@H]2C)cc1 | 7%[14.2 µM] | . | . | . | . | .
CCc1ccc(-n2nc3ccc(NC(=O)COc4ccc(OC)cc4)cc3n2)cc1 | ? | . | . | . | ? | 51
COc1cccc(C2=NOC(C(=O)NCc3ccccc3)C2)c1 (stereo not drawn) | -9% | 26% | 4.1µM* | -2% | -11% | -37
COc1cccc(C2=NOC(C(=O)N3CCOCC3)C2)c1 (stereo not drawn) | ? | 5% | 1.7µM* | 159% | ? | 100
O=C(Nc1ccc(F)cc1)C(CCc1ccccc1)N1CCN(Cc2c(F)cccc2Cl)CC1 (stereo not drawn) | . | . | . | . | . | 27
O=C(c1ccccn1)N(Cc1cccs1)C1(C(=O)NC2CCCCC2)CCCCC1 | ? | 11µM* | 56% | -28% | -13% | 5
O=C(NCCc1ccc(Cl)cc1)C(=O)NCC(c1cccs1)S(=O)(=O)c1ccccc1 (stereo not drawn) | . | . | . | . | 0%[46.1 µM] | -18
Cc1cc(Br)c2[nH]c3c(c2c1)CCCC3=O | -8%[46.1 µM] | 10µM* | 29% | . | -1% | -8
CC(C)NC(=O)c1ccc(CN2CCC(Cc3ccccc3)CC2)cc1 | ? | ? | ? | ? | 21%[46.1 µM] | 42

Bioassay records as filed in PubChem BioAssay.
